Screening data from PubChem BioAssay.
Compounds with a hit are over-represented: about 2.4% of the library has one in this group of screens.
HMGR II inh: E. faecalis class II HMG-CoA reductase inhibition. hit rate 0.41% among 190,000. purified E. faecalis HMGR, NADPH absorbance 340 nm kinetic. inhibition, % at 10 µM;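 active means inhibition above a set limit, the median over all tested compounds plus 3 SD, cut at about 9.5% in these data; inconclusive means no clear call, values can overlap the other calls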;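 further: enzyme runs in reverse so mevalonate oxidation gives rising NADPH absorbance; 0% = complete reaction with DMSO and 100% = background rate lacking mevalonate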
PHOSPHO1 block: PHOSPHO1 (human) inhibition. inhibition, % at 13.3 µM. AID 1565. hit rate 1.1% among 290,000. Q8TCT1. recombinant PHOSPHO1, absorbance phosphatase assay; in the data active means inhibition above about 60%
Target sequence (Q8TCT1 whole entry, looked up): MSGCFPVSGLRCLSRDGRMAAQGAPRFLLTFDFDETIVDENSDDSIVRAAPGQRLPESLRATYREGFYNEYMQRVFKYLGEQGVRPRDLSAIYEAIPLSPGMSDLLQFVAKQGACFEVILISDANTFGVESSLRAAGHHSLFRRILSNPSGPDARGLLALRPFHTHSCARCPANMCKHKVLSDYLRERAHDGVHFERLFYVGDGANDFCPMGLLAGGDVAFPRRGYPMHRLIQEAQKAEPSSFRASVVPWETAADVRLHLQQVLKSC
eIF4H inh: inhibitors of RNA binding by human eIF4H; eIF4H fluorescence polarization binding assay; inhibition, % at 35 µM; hit rate 0.94% among 290,000; AID 2012;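 further: calls also rest on retests at 20 µM and on dose response follow-up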
PABP1 MLLE inh: inhibitors of microRNA-mediated deadenylation, human PABP1 MLLE binding; inhibition, % at 20 µM; P11940; hit rate 0.36% among 360,000; GST-MLLE / FITC-PAM2 fluorescence polarization; in the data active means inhibition above about 35%, passing the limit was not always enough;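 further: plate controls were DMSO wells with GST-MLLE for no effect and wells lacking GST-MLLE protein for full effect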
PABP polyA inh: blocks human PABP binding to poly(A) RNA | P11940 | fluorescence polarization | calls only at 35 µM | hit rate 1% among 290,000 | AID 2014;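 further: calls also rest on retests at 20 µM and on dose response follow-up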
The depositor's hits bear a star; i = inactive; ? = inconclusive; . = no result given; + = active, no number. Unless noted, how the calls were made is not given here.

SMILES	HMGR II inh	PHOSPHO1 block	eIF4H inh	PABP1 MLLE inh	PABP polyA inh
c1ccc(-c2nc(CSc3nnnn3-c3ccccc3)cs2)cc1	1	14	-7	-8	i
Cc1cc(=O)c2cc3nc(-c4cccnc4)oc3c(Br)c2o1	.	24	97*	.	+
CCc1c(O)nc(SCC(=O)N2CCc3cc(OC)c(OC)cc3[C@@H]2C)[nH]c1=O	.	8	0	43*	i
COc1ccc(C(=O)CSc2nnc(-c3cccnc3)n2Cc2ccco2)cc1	-6	92*	-26	-4	i
CCOC(=O)c1[nH]c2ccc(Br)cc2c1NC(=O)CCN1CCN(C(=O)OCC)CC1	-4	65*	2	-33	i
COc1ccc(/C=N/Nc2nccnc2Cl)c(OC)c1	18*	54	4	-17	i
O=C(N/N=C/c1cc(Br)c(Br)o1)C(O)c1ccccc1 (stereo not given)	-5	-12	63*	-22	i
Cn1c(C(=O)N[C@@H](C(=O)O)c2ccccc2)cc2cc(Cl)ccc21	.	23	62	-17	+
CNc1ccc(Cl)cc1S(=O)(=O)c1ccccc1[N+](=O)[O-]	.	.	.	9	.
CCOC(=O)c1sc(N(Cc2ccccc2)C(=O)CCl)nc1C	.	13	-1	23	i
CCN(CC)C(=S)Nc1ccc(OC(F)F)cc1	-2	30	-6	-88	i
CC1=CC2(C)NC(=O)C(C)C12 (stereo not given)	.	.	.	-9	.
Cc1sc(-n2c(C)cc(/C=N/n3cnnc3)c2C)c(C#N)c1C	-7	84*	-3	36	i
CN(Cc1cnc2nc(N)nc(N)c2n1)c1ccc(C(=O)NC(CCC(=O)O)C(=O)O)cc1C(F)(F)F (stereo not given)	.	.	.	21	.
Cc1cccc(Oc2ccc(NC(=O)C3=CC=CN4CCS(=O)(=O)N=C34)cc2)c1	.	.	.	9	.
Cn1c(/C(C#N)=N/O)nc2ccccc21	11*	13	-1	1	i
Cn1c(=O)[nH]c(=O)c2c1nc(CN1CCN(c3cccc(Cl)c3)CC1)n2CCCc1ccccc1	-12	-2	-9	-5	i
COCCCNc1nc(=S)[nH]c2cc(OC)c(OC)cc12	-1	82*	-2	-65	i
Cc1ccc(S(=O)(=O)N2CCOCC2)cc1NS(=O)(=O)c1ccc(F)c(F)c1	.	.	.	-11	.
COc1cc2[nH]c(=S)nc(NCCC(C)C)c2cc1OC	-1	-103	-5	-82	i
O=C1C(Cl)=C(NCCc2ccccc2)C(=O)c2ccccc21	.	.	.	40*	.
CCOC(=O)C[n+]1c(C)sc2ccc(OC)cc21	-8	92*	-5	30	i
COc1ccccc1CNC(=O)C(C)n1cccc1C(=O)c1ccccc1 (stereo not given)	.	64*	.	-2	.
COC(C(=O)Nc1ccnn1C1CCN(Cc2ccccn2)CC1)c1ccccc1 (stereo not given)	.	18	2	3	i
O=C(Nc1ccc2nc(-c3ccco3)c(-c3ccco3)nc2c1)N1CCN(c2ccccn2)CC1	1	98*	106*	49*	+
SMILES	HMGR II inh	PHOSPHO1 block	eIF4H inh	PABP1 MLLE inh	PABP polyA inh
COc1ccc(C(=O)OCC(=O)c2ccc(C3CCCCC3)cc2)cc1	-2	21	-1	3	i
CC(C)c1ccc(/C=C/C(=O)CCC(=O)O)cc1	3	40	1	-4	i
COc1ccc(NC(=O)CCc2nnc3ccc(NCc4ccco4)nn23)cc1	.	-15	2	2	i
CCOC(=O)C1=C(C)N=c2s/c(=C/c3cccc([N+](=O)[O-])c3O)c(=O)n2C1c1ccc(OC)cc1OC (stereo not given)	.	8	2	5	i
O=C(Nc1nccs1)c1cc(-c2ccco2)nc2ccccc12	0	-7	58	-4	+
CC1CC(C)CN(CC(O)COCc2ccccc2F)C1 (stereo not given)	.	20	0	0	i
Nc1nc2c(nnn2Cc2ccc(Cl)c(Cl)c2)c(=O)[nH]1	.	.	.	-10	.
COc1ccc(C(=O)CSc2nnc(-c3cnccn3)n2Cc2ccco2)cc1	-2	55	-7	-4	i
COc1ccc(C2C(C(C)=O)=C(C)N=c3s/c(=C\c4cc(C)n(C)c4C)c(=O)n32)c(OC)c1 (stereo not given)	-2	71*	?	49	?
CSc1nc2c(c(=O)[nH]1)C(c1ccccc1)C1=C(CC(C)(C)CC1=O)N2 (stereo not given)	-3	8	-18	4	i
CC/C(=C\C(=O)c1cccnc1)Nc1ccc(C)c(C)c1	0	96*	-7	-78	i
CCOc1ccc(N)c(SSc2cc(OCC)ccc2N)c1	.	67*	2	18	i
CC1CCN(C(=O)CSc2nc(C3CC3)nc3ccccc23)CC1	.	11	-10	16	i
COCCOC(=O)C1=C(C)NC(=O)NC1c1ccco1 (stereo not given)	.	8	58*	15	+
COC(=O)C(C(=O)OC)=C(/C=C/C=C/N(C)C)N(C)C	-3	5	101*	22	+
NC(=S)N=Nc1c(O)[nH]c2ccc(F)cc12	-4	1	9	48*	i
O=C(Cn1nnc(-c2cccs2)n1)NCc1ccco1	-8	64*	2	-5	i
CCN(CC(=O)Nc1c(F)cccc1F)C(=O)c1cccn1C	.	.	.	-9	.
CCC(C)(C)n1nnnc1C(c1cc2cc(OC)ccc2[nH]c1=O)N1CCc2ccccc21 (stereo not given)	0	7	-15	2	i
C=CCOc1ccc(CN(C)CC(=O)Nc2ccc3c(c2)CCC3)cc1	-4	48	18	-3	i
Cc1ccsc1C(=O)NCCc1ccc(S(N)(=O)=O)cc1	.	-11	4	1	i
Cc1nc(-c2ccccc2)cc(-c2ccccc2)n1	.	.	.	9	.
COc1ccc(CCNc2nc(C)c(C(C)=O)s2)cc1OC	.	20	-13	40*	i
COc1cc(NS(=O)(=O)c2ccc(NC(=S)NC(=O)/C=C/c3ccc(F)cc3)cc2)ncn1	.	3	6	41*	i
O=C(N/N=C/C=C/c1ccc2c(c1)OCO2)C(O)c1ccccc1 (stereo not given)	.	13	-16	-1	i
NC(=O)CC1NC(=O)c2cc([N+](=O)[O-])cc(I)c2OCCC(C(N)=O)NC(=O)[C@@H]2CCCN2C1=O (stereo not given in full)	-7	8	+	.	i
COc1ccc(C(C(=O)NC2CCCC2)N(C(=O)c2snc(C(N)=O)c2N)c2cccc(O)c2)cc1 (stereo not given)	.	-83	68*	-9	i
COc1ccccc1N(C(=O)Cn1nnc(-c2ccc(C)o2)n1)C(C(=O)NC1CCCC1)c1ccncc1 (stereo not given)	.	45	-8	9	i
CCOc1cccc(C(=O)Nc2ccc(N(CC)CC)cc2)c1	-2	70*	4	7	i
CCOC(=O)c1sc(=S)n(CC)c1N	-7	12	0	8	i
